Several values for one entry are separate records, joined by “and”; a condition that tells them apart may be missing. Identical values can stand only once. Among all 5,500 compounds or so, about 2,000 (36%) were called active. About 18% were inconclusive and are not listed. No stated cut-off is given here; in the data, active means normalized growth mostly below about 0.91 (no sharp cut-off); inconclusive means no clear call, values can overlap the other calls; inactive means mostly above about 0.92. This is one part of the list.
Test: chemical genetic growth profiling, strain panel (AID 1159580);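 further: tested at 20 µM; growth read once vehicle control cultures reached saturation at 30 °C; 1 = growth at the plate median or of vehicle wells; lower values mean less growth of the strain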
Settings: S. cerevisiae deletion strains, growth OD

Measured: normalized growth

CS(=O)(=O)Nc1ccc([N+](=O)[O-])cc1Oc1ccccc1
inactive: locus YAL013W, strain DEP1, active compounds read low 0.986 and 1 | locus YAL021C, strain ccr4, active compounds read low 0.991 | locus YAL026C, strain drs2, active compounds read low 0.991 | locus YAL030W, strain snc1, active compounds read low 1 | locus YAL040C, strain CLN3, active compounds read low 1 | locus YBL061C, strain skt5, active compounds read low 0.994 | locus YBR009C, strain hhf1, active compounds read low 0.971 | locus YBR021W, strain FUR4, active compounds read low 0.994 | locus YBR023C, strain chs3, active compounds read low 0.984 | locus YBR171W, strain sec66, active compounds read low 0.988 | locus YBR229C, strain ROT2, active compounds read low 0.958 | locus YBR231C, strain swc5, active compounds read low 0.993 | locus YBR279W, strain paf1, active compounds read low 0.994 | locus YCL011C, strain gbp2, active compounds read low 0.996 | locus YCL016C, strain dcc1, active compounds read low 0.997 | locus YCL029C, strain bik1, active compounds read low 0.97 | locus YCL061C, strain MRC1 (second series), active compounds read low 1.01 | locus YCL061C, strain MRC1, active compounds read low 1 | locus YCL069W, strain vba3, active compounds read low 0.997 | locus YCR088W, strain abp1, active compounds read low 0.999 | locus YDL005C, strain med2, active compounds read low 0.991 | locus YDL035C, strain GPR1, active compounds read low 0.976 | locus YDL040C, strain nat1, active compounds read low 0.985 | locus YDL074C, strain BRE1, active compounds read low 0.944 | locus YDL101C, strain DUN1, active compounds read low 0.964 | locus YDL134C, strain PPH21, active compounds read low 0.999 | locus YDL185W, strain tfp1, active compounds read low 0.971 | locus YDL192W, strain arf1, active compounds read low 0.966 | locus YDR001C, strain nth1, active compounds read low 0.993 | locus YDR069C, strain doa4, active compounds read low 1.02 | locus YDR101C, strain arx1, active compounds read low 0.98 | locus YDR137W, strain rgp1, active compounds read low 0.857 | locus YDR150W, strain NUM1, active compounds read low 0.983 and 1.02 | locus YDR159W, strain sac3, active compounds read low 0.977 | locus YDR162C, strain NBP2, active compounds read low 0.979 | locus YDR195W, strain ref2 1.01 | locus YDR297W, strain sur2, active compounds read low 0.991 | locus YDR318W, strain mcm21, active compounds read low 0.991 | locus YDR334W, strain swr1, active compounds read low 1 | locus YDR335W, strain msn5, active compounds read low 0.993 | locus YDR363W, strain ESC2, active compounds read low 0.994 | locus YDR388W, active compounds read low 0.977 | locus YDR392W, strain spt3, active compounds read low 0.904 | locus YDR502C, strain sam2, active compounds read low 0.943 | locus YEL003W, strain gim4, active compounds read low 0.999 | locus YEL037C, strain rad23, active compounds read low 0.995 | locus YEL061C, strain CIN8 (second series), active compounds read low 0.988 | locus YEL061C, strain CIN8, active compounds read low 0.979 | locus YER002W, strain NOP16, active compounds read low 0.997 | locus YER015W, strain faa2, active compounds read low 0.994 | locus YER016W, strain bim1, active compounds read low 0.991 | locus YER110C, active compounds read low 0.986 | locus YER111C, strain swi4, active compounds read low 0.978 | locus YER155C, strain BEM2 (second series), active compounds read low 0.991 | locus YER155C, strain BEM2, active compounds read low 1 | locus YER167W, strain BCK2, active compounds read low 1 | locus YFR010W, strain ubp6, active compounds read low 1 | locus YGL078C, strain dbp3, active compounds read low 0.978 | locus YGL086W, strain mad1, active compounds read low 0.969 | locus YGL167C, strain pmr1, active compounds read low 0.988 | locus YGL173C, strain kem1, active compounds read low 0.995 | locus YGL227W, strain vid30, active compounds read low 0.997 | locus YGL240W, strain doc1, active compounds read low 0.995 | locus YGL248W, strain PDE1, active compounds read low 0.946 | locus YGL253W, strain hxk2, active compounds read low 1.01 | locus YGR078C, strain PAC10, active compounds read low 0.96 and 1.02 | locus YGR135W, strain pre9, active compounds read low 1.02 | locus YGR229C, strain SMI1, active compounds read low 0.971 | locus YGR252W, strain gcn5, active compounds read low 0.92 | locus YHR013C, strain ard1, active compounds read low 0.967 | locus YHR027C, strain rpn1, active compounds read low 0.995 | locus YHR030C, strain SLT2, active compounds read low 0.995 and 1.02 | locus YHR079C, strain IRE1 (second series), active compounds read low 0.977 | locus YHR079C, strain IRE1, active compounds read low 1.04 | locus YHR094C, strain hxt1, active compounds read low 0.98 | locus YHR129C, strain ARP1, active compounds read low 0.987 | locus YHR142W, strain chs7, active compounds read low 0.991 | locus YHR200W, strain rpn10, active compounds read low 0.972 | locus YIL066C, strain RNR3, active compounds read low 0.964 | locus YIL073C, strain SPO22, active compounds read low 0.969 | locus YIL125W, strain kgd1, active compounds read low 0.98 | locus YIR030C, strain dcg1, active compounds read low 0.976 | locus YJL092W, strain hpr5, active compounds read low 0.997 | locus YJL095W, strain BCK1 (second series), active compounds read low 0.993 | locus YJL095W, strain BCK1, active compounds read low 0.956 and 1.04 | locus YJL115W, strain asf1, active compounds read low 0.999 | locus YJL129C, strain trk1, active compounds read low 0.979 | locus YJL134W, strain LCB3, active compounds read low 0.991 | locus YJL154C, strain vps35, active compounds read low 0.992 | locus YJL164C, strain tpk1, active compounds read low 0.992 | locus YJL166W, strain qcr8, active compounds read low 0.997 | locus YJL168C, strain set2, active compounds read low 0.98 | locus YJL187C, strain SWE1 (second series), active compounds read low 0.949 | locus YJL187C, strain SWE1, active compounds read low 0.996 | locus YJR043C, strain POL32, active compounds read low 0.911
